KB-3-1 cytotox: qHTS assay for MDR1-selective chemotherapeutics: Primary screen using the parental adenocarcinoma cell KB-3-1; KB-3-1 viability, CellTiter-Glo ATP luminescence, 72 h; Potency, µM (highest dose often 46.1 µM), usual class: cytotoxic; 400,000 tested, 1.4% active; also: % is scaled to controls: 0 for no effect and ±100 for the full control effect; nearly all actives have a fitted effect of over 60% in size
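Screening of KB-3-1 cells (DMEM, 10% FBS, phenol-red free) ran from lowest to highest compound concentration; after 72 h at 37 °C viability was read luminescently and curves fitted.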
KB-V1 cytotox: qHTS assay for MDR1-selective chemotherapeutics: Primary screen using the drug-selected MDR subline cells KB-V1. Potency, µM (top dose mostly 46.1 µM), actives largely listed as cytotoxic. 400,000 tested, 3.4% active. KB-V1 MDR cells viability, CellTiter-Glo, 72 h; also: % is scaled to controls: 0 for no effect and ±100 for the full control effect; nearly all actives have a fitted effect of over 60% in size
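qHTS viability screen in drug-selected KB-V1 MDR cells: 72 h compound treatment at 37 degrees C, ATP luminescence end point.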
TGFb SMAD3 inh: qHTS for Inhibitors of TGF-b. HepG2 CAGA-GFP TGF-b/SMAD3 reporter, GFP fluorescence, 18 h; TGF-beta stimulated, 500 pg/mL final. Potency, µM (highest dose often 46.1 µM), inactives show at the highest dose activity, negative = inhibition, actives largely listed as inhibitors. 410,000 tested, 1.2% active; also: % is scaled to controls: 0 for no effect and ±100 for the full control effect; nearly all actives have a fitted effect of over 65% in size
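Read-out: total well GFP (ex488/em500-530) summed from mean per-cell fluorescence. Cells: HEPG2 CAGA-GFP, 1% FBS DMEM, 18 h at 37 degrees C with 500 pg/mL final TGF-beta. Unstimulated wells served as the full-inhibition control; stimulated DMSO wells = 0%.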
HT1080 IDH1KD tx: qHTS for induction of synthetic lethality in tumor cells producing 2HG: qHTS for the HT-1080-IDH1KD cell line; HT-1080 IDH1 knockdown viability, ATP luminescence, 48 h; Potency, µM (highest dose often 46.1 µM), for inactives: at the highest dose activity, negative = toxicity, usual class: cytotoxic; 360,000 tested, 2% active;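 also: 0% = DMSO wells and -100% = cell-free medium wells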
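Knockdown cells (IDH1KD HT-1080) received compounds 2 h after plating at 750 cells/well and were kept 48 h at 37 °C in 5% FBS RPMI. A CellTiter-Glo luminescence read gave % activity for curve fitting.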
HT1080NT lethal: qHTS for induction of synthetic lethality in tumor cells producing 2HG: qHTS for the HT-1080-NT fibrosarcoma cell line; HT-1080-NT fibrosarcoma viability, CellTiter-Glo ATP luminescence, 48 h; Potency, µM (top dose mostly 46.1 µM), without a hit: at the top dose activity, negative = less viability, usual class: cytotoxic; 360,000 tested, 1.6% active;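 also: NT is the 2HG producing partner of a matched IDH1 knockdown line; 0% = DMSO-treated cells and -100% = media-only wells without cells; nearly all actives have a fitted effect of over 55% in size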
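Viability by CellTiter-Glo luminescence after 48 h compound exposure at 37C of HT-1080-NT cells (750/well, RPMI, 5% FBS). % activity scaled between DMSO wells and medium-only wells, then curve-fitted and categorized by curve class.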
HepG2 viability: qHTS for Inhibitors of TGF-b: Cytotox Counterscreen | HepG2 CAGA-GFP viability, ATP luminescence, 18 h | Potency, µM (doses to about 46.1 µM), for inactives: top-dose activity change, negative = cytotoxicity, usual class: cytotoxic | 410,000 tested, 0.76% active | AID 588856, 2011
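CellTiter-Glo luminescence gave cytotoxicity after 18 hours at 37 degrees C. The cells were HepG2 CAGA-GFP in 1% FBS DMEM, stimulated with 500 pg/mL TGF-beta after compound addition. %Activity was normalised to no-cell wells (complete cell-killing) and DMSO (no toxicity), and curves were fitted and classified.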
* = called active by the depositor; i = inactive; ? = inconclusive; . = not tested or not shown. Rows were chosen to be rich in hits. Some 6.6% of all compounds tested hit in one or more screens of this group. Calls follow the shape of the dose curve; as a rule, active = well fitted curve in the direction sought with a large enough effect; inconclusive = small, poorly fitted or top-dose-only effect, or another doubt; inactive = no such curve, though single readings can be large; an effect the other way counts as inactive or inconclusive. Potency is read from the fitted curve at half-maximal effect.

SMILES	KB-3-1 cytotox	KB-V1 cytotox	TGFb SMAD3 inh	HT1080 IDH1KD tx	HT1080NT lethal	HepG2 viability
CCOC(=O)N1C(COCc2ccccc2)C=CCS1(=O)=O (centres undefined)	.	.	-3.9%	.	.	-2.4%
c1ccc(-n2nnnc2NCCc2c[nH]c3ccccc23)cc1	i	i	0.0%	-9.8%	-5.4%	-25.8%
Cc1[nH]c2ccccc2c1/C=N/NC(=O)c1cccc(S(=O)(=O)Nc2cccc(C(F)(F)F)c2)c1	i	i	10µM*	-15.5%	-12.9%	-11.7%
COc1ccc(N2CC(NC(=O)c3ccc(S(=O)(=O)N4CCCCC4)cc3)CC2=O)cc1 (centres undefined)	.	.	-7.7%	.	.	-1.6%
COc1ccccc1NC(=O)CSc1nnc(-c2ccoc2C)o1	11.6µM*	?	6.3%	-2.8%	-22.9%	-77.2%
CC(C)CC1OC(C(C)C)Cc2[nH]c(=S)[nH]c(=O)c21 (centres undefined)	i	i	.	-6.0%	-0.5%	.
Cc1cc(C)c(-c2csc(NC(=O)/C=C/c3cccs3)n2)c(C)c1	?	5.17µM*	?	-27.2%	-23.5%	-5.6%
Brc1ccc(-c2nnc3sc(CN4CCc5ccccc5C4)cn23)cc1	i	i	3.2%	3.8%	2.0%	0.8%
CC(C)(C)c1ccc(CC(=O)N2CCC2(C)C(=O)NCc2ccc(Cl)cc2)cc1 (centres undefined)	?	20.6µM*	?	25.9µM*	?	-31.1%
CCCCNC(=O)c1ccc2nc(CC)c(N(CCC(C)C)CCN(C)C)n2c1	i	i	6.5%	?	?	-17.6%
CC(=O)Nc1nonc1-c1nnc(SCC(=O)Nc2cccc(F)c2)n1-c1ccccc1	i	i	14.4%	.	.	5.1%
COc1ccc(/C=N/n2cc(-c3ccccc3)nc2N)cc1	3.66µM*	7.31µM*	-23.1%	-12.4%	-13.8%	-10.2%
CCN1CCn2c3c(c4cc(C)ccc42)CCCC31 (centres undefined)	i	i	1.1%	-3.3%	1.9%	-16.4%
Clc1ccccc1CNCCCSc1nnnn1-c1ccccc1	i	i	1.3%	.	.	-30.5%
OCCN1CCN(CCCN2c3ccccc3Sc3ccc(Cl)cc32)CC1	i	?	?	?	?	15.8µM*
CCOc1ccc(/C=C/c2nc(C#N)c(Nc3ccc(OC)cc3)o2)cc1	.	.	-19.9%	.	.	-1.9%
CCC1=NN(C(=O)COc2ccccc2C)C(O)(c2ccncc2)C1 (centres undefined)	i	i	9.8%	-0.6%	5.3%	2.9%
Fc1ccc(CNC(=S)Nc2cccc(C(F)(F)F)c2)cc1	?	20.6µM*	?	?	?	-29.9%
COc1ccccc1S(=O)(=O)Cc1ccc(C(=O)NCc2ccc(Cl)cc2)o1	i	i	-28.3%	.	.	-21.1%
C[C@@H]1CCCCCCCCC(=O)OCCN[C@H](C)CCCCCCCCC(=O)OCCN[C@H](C)CCCCCCCCC(=O)OCCN1	i	i	15.8µM*	-23.9%	-26.2%	-63.8%
COc1cccc(C(C)=C2SC(=S)NC2=O)c1	i	20.6µM*	-15.0%	7.0%	9.8%	-48.2%
COc1cccc(-c2csc(N3CCN(CC(=O)NNC(=O)c4ccc(Cl)cc4)CC3)n2)c1	i	?	?	11.2µM*	?	-28.9%
O=C(C1CN(C(=O)c2cc3ccccc3o2)c2ccccc2O1)N1CCCCC1 (centres undefined)	i	?	-7.1%	-9.9%	-8.3%	-24.1%
NNC(=O)[C@@H]1C[C@@H]1c1ccccc1	i	i	-2.0%	0.3%	-0.1%	5.0%
CCOC(=O)c1[nH]c(C)c(CCC(=O)Nc2ccccc2C(=O)OC)c1C	i	?	0.4%	.	.	6.2%
SMILES	KB-3-1 cytotox	KB-V1 cytotox	TGFb SMAD3 inh	HT1080 IDH1KD tx	HT1080NT lethal	HepG2 viability
Cc1nc2c(sc3nc4c(cc32)COC(C)(C)C4)c(=O)n1Cc1ccccc1	i	5.17µM*	4.8%	-5.0%	-0.9%	-18.1%
COC(=O)[C@]12CCCCC=C1N(CCc1ccc(OC)c(OC)c1)C(=O)[C@H](CC(=O)NCCc1ccccc1OC)C2	i	16.4µM*	.	-13.0%	-1.8%	.
Cc1csc(NC(=O)CCc2ccc(S(=O)(=O)N3CCOCC3)cc2)n1	i	23.1µM*	1.0%	-7.4%	-7.8%	-13.2%
CCOc1ccc(C(=O)NCc2nnnn2-c2ccc(C)c(C)c2)cc1OCC	.	.	0.0%	.	.	-22.7%
COc1cc(C)c(C(C)C)cc1S(=O)(=O)n1cnc(C)c1	5.17µM*	?	?	9.2µM*	?	-11.0%
Cc1ccccc1CNC(=O)C(=O)NCC(c1cccs1)S(=O)(=O)c1ccc(Cl)cc1 (centres undefined)	?	i	?	.	.	-33.6%
CCc1cc(C(=O)Nc2cc(S(=O)(=O)N3CCCCC3)ccc2N2CCN(C)CC2)sc1C	23.1µM*	i	?	?	?	-71.1%
O=C(c1cc(COc2cccc3cnccc23)on1)N1CCC(c2ccccc2Cl)C1 (centres undefined)	i	i	20µM*	-21.5%	?	-34.7%
NC(=O)C1=CC2C3C=CC2(O)C(=O)OC3O1 (centres undefined)	?	?	11.2µM*	20.6µM*	?	12.6µM*
COc1ccc(NC(=O)Cn2c(=O)nc(-c3ccccc3)c3ccccc32)cc1OC	.	.	2.9%	.	.	10.0%
O=C(NCC1CCCO1)c1cc([N+](=O)[O-])ccc1N1CCC(Cc2ccccc2)CC1 (centres undefined)	4.61µM*	?	-18.3%	-26.6%	-5.8%	-13.3%
COc1ccc(C(=O)N/N=C(\c2ccccc2)c2ccccn2)cc1	i	0.651µM*	?	?	?	-7.1%
Cc1ccc(C(=O)Sc2cccccc2=O)cc1	?	2.59µM*	0.891µM*	1.64µM*	?	1.41µM*
CN(C)CCNc1ncnc2c1ncn2[C@H]1CN(Cc2ccc(-c3ccccc3)cc2)C[C@@H](CO)O1	?	i	15.8µM*	20.6µM*	6.51µM*	-87.5%
